The values below come from PubChem BioAssay (NCATS).

Assay [1] in a line: qHTS profiling for inhibitors of Plasmodium falciparum proliferation (AID 504749).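 For activity, negative = inhibition: 0% = DMSO vehicle and full inhibition = artemisinin control.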 Note: nearly all actives have a fitted effect of over 60% in size. The note with it: P. falciparum in erythrocytes, SYBR Green DNA, 72 h. Put shortly: (§1)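 Each compound contacts P. falciparum-infected red blood cells for 72 h at 37 C; lysis buffer (Tris, EDTA, saponin, Triton X, SYBR Green I) is added and fluorescence measured next morning; values normalized to controls.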
(qHTS replaces the single test concentration by a dilution series.)

In another assay the test system is AA1029. The assay is described as above. The settings on record: P. falciparum in erythrocytes, SYBR Green DNA, 72 h; series mostly up to 28.7 µM. The method in brief:
as §1

In another assay the test system is AS120. The assay is described as above. The settings on record: P. falciparum in erythrocytes, SYBR Green DNA, 72 h; series mostly up to 28.7 µM. The method in brief:
as §1

In the next assay the test system is ATS189. Described as above. The settings on record: P. falciparum in erythrocytes, SYBR Green DNA, 72 h; series mostly up to 28.7 µM. The method in brief:
as §1

The test system of a further assay is 3D7. The description is as above. The settings on record: P. falciparum in erythrocytes, SYBR Green DNA, 72 h; series mostly up to 28.7 µM. The method in brief:
as §1

For the next assay, the system named is 7G8. Described as above. The note with it: P. falciparum in erythrocytes, SYBR Green DNA, 72 h; series mostly up to 28.7 µM. The method in brief:
as §1

Setting [2] is: at 28.7 µM (top of the series), parasite line A.
Where [3] appears, read: at 28.7 µM (top of the series), parasite line B.
[4] abbreviates: at 12.8 µM (top of the series), parasite line A.
The mark [5] stands for this setting: at 12.8 µM (top of the series), parasite line B.

Results filed as inconclusive are left out. Values without a mark were called inactive. Activity calls are given as the source filed them. Calls come from the whole dose curve; as a rule, active = well fitted inhibition curve with a large enough effect; inconclusive = small, poorly fitted or top-dose-only effect; inactive = flat fitted curve, though single readings scatter.
Potency is the fitted concentration of half-maximal effect.

In the case of `Cc1c(C)c2c(c(C)c1OC(=O)CCC(=O)O)CC[C@@](C)(CCC[C@H](C)CCC[C@H](C)CCCC(C)C)O2`, the activity, negative = inhibition is -10.9% in assay [1] (setting [2]) and 4.87% in assay [1] (setting [3]). Further, the Potency entry with AA1029, in the assay with AS120 and in the assay with ATS189 was “inactive” in each case.

For `CN1C(C(=O)Nc2ccccn2)C(=O)c2sc(Cl)cc2S1(=O)=O` (stereo not drawn), the figures for the activity, negative = inhibition in assay [1] (setting [2]) and in assay [1] (setting [3]) were 8.71% and -14.1%, respectively. Further, the Potency result with 3D7, with AA1029, with AS120 and in the assay on ATS189 was “inactive” each time.

As for `O=C(OCc1ccccc1)c1ccc(O)cc1`, the activity, negative = inhibition is 10.7% in assay [1] (setting [2]) and 11.3% in assay [1] (setting [3]). The Potency result in the assay with 3D7, with AA1029, in the assay on AS120 and with ATS189 was “inactive” throughout.

For `C[C@@](Cc1ccc(O)c(O)c1)(NN)C(=O)O`, the activity, negative = inhibition in assay [1] (setting [2]) is -19.2%; in assay [1] (setting [3]), -6.85%. For the same compound, the Potency result in the assay with 3D7 and in the assay on ATS189 was “inactive” throughout.

Consider `CS(=O)(=O)c1ccc([C@@H](O)[C@@H](COC(=O)CN)NC(=O)C(Cl)Cl)cc1`, for which the activity, negative = inhibition was -27.9% in assay [1] (setting [2]) and -23.7% in assay [1] (setting [3]). The Potency entry in the assay on 3D7, in the assay with AS120 and in the assay on ATS189 was “inactive” in each case.

In the case of `O=C(CCCN1CCN2CCCC2C1)c1ccc(F)cc1` (stereo not drawn), the activity, negative = inhibition in assay [1] (setting [2]) is 12%; in assay [1] (setting [3]), 7.07%. In addition, the Potency result in the assay with 3D7 and with AS120 was “inactive” throughout.

With `CCCCCCCCCC(=O)NO`, the activity, negative = inhibition was -20% in assay [1] (setting [2]) and -16.7% in assay [1] (setting [3]). For the same compound, the Potency entry in the assay on 3D7, in the assay with AA1029, in the assay on AS120 and in the assay on ATS189 was “inactive” in each case.

As to `CC(C)(C)CC(C)(C)c1ccc(OCCO)cc1`, the figures for the activity, negative = inhibition in assay [1] (setting [2]) and in assay [1] (setting [3]) were -21% and -13.8%, respectively. The Potency entry in the assay with 3D7, with AA1029, in the assay with AS120 and in the assay on ATS189 was “inactive” each time.

In the case of `CN1CCc2c(c3ccccc3n2Cc2ccccc2)C1`, the figures for the activity, negative = inhibition in assay [1] (setting [4]) and in assay [1] (setting [5]) were -0.349% and -7.12%, respectively. Besides, the Potency result with 3D7, in the assay with AS120 and in the assay with ATS189 was “inactive” each time.

Turning to `O=[N+]([O-])c1c(Cl)cccc1-c1c[nH]cc1Cl`, the activity, negative = inhibition is -12.9% in assay [1] (setting [2]) and -18.4% in assay [1] (setting [3]). Also, the Potency result with 3D7, in the assay with AA1029, with AS120 and in the assay on ATS189 was “inactive” each time.

As to `O=C(O)CCC/C=C\C[C@@H]1[C@@H](/C=C/[C@@H](O)COc2cccc(C(F)(F)F)c2)[C@H](O)C[C@@H]1O`, the activity, negative = inhibition in assay [1] (setting [2]) is -5.12%; in assay [1] (setting [3]) it was -7.34%. The Potency result with 3D7, in the assay with AA1029, with AS120 and in the assay on ATS189 was “inactive” throughout.

As to `CC(=O)[C@H]1CC[C@H]2[C@@H]3C=CC4=CC(=O)CC[C@@]4(C)[C@H]3CC[C@]12C`, the activity, negative = inhibition in assay [1] (setting [4]) is 0.59%; in assay [1] (setting [5]) it was -8.1%. In addition, the Potency result with 7G8, in the assay with AA1029, in the assay with AS120 and in the assay with ATS189 was “inactive” throughout.

`CCN(CC)CCOc1ccc2nc(N(C)C)sc2c1`: the activity, negative = inhibition was 2.07% in assay [1] (setting [2]) and 4.31% in assay [1] (setting [3]). Also, the Potency entry with 7G8, with AA1029, in the assay on AS120 and in the assay with ATS189 was “inactive” each time.

As for `COc1ccccc1N1CCN(CCCC(=O)c2ccc(F)cc2)CC1`, the activity, negative = inhibition in assay [1] (setting [2]) is -16.2%; in assay [1] (setting [3]), 9.5%. In addition, the Potency entry in the assay on 3D7, in the assay with AA1029, with AS120 and with ATS189 was “inactive” throughout.

Consider `Cn1c(=O)c2c(ncn2CCOC(=O)C(C)(C)Oc2ccc(Cl)cc2)n(C)c1=O`, for which the activity, negative = inhibition in assay [1] (setting [2]) is -0.561%. Also, the Potency result in the assay on 3D7 and in the assay with 7G8 was “inactive” in each case.

Regarding `O=C(O)CCC/C=C\C[C@@H]1[C@@H](/C=C/[C@@H](O)COc2cccc(Cl)c2)[C@H](O)C[C@@H]1O`, the activity, negative = inhibition was 11.9% in assay [1] (setting [2]) and -6.6% in assay [1] (setting [3]). For the same compound, the Potency result in the assay with 3D7, with AA1029, with AS120 and with ATS189 was “inactive” in each case.

On to `NC(=O)Oc1ccc(Cc2ccccc2)cc1`, for which the activity, negative = inhibition was 0.685% in assay [1] (setting [2]) and 4.41% in assay [1] (setting [3]). Moreover, the Potency result with 3D7, in the assay with AA1029, in the assay with AS120 and with ATS189 was “inactive” in each case.

`N=C(N)c1ccc(/C=C/c2ccc(C(=N)N)cc2O)cc1`: the Potency is 8.91 µM (active) in assay [1] (parasite line A); 10 µM (active) in assay [1] (parasite line B); 3.98 µM (active) with 7G8; 10 µM (active) with AA1029; 12.6 µM (active) in the assay with AS120.

Regarding `O=C(CCCN1CCC(C(=O)c2ccc(F)cc2)CC1)c1ccc(F)cc1`, the values for the activity, negative = inhibition in assay [1] (setting [2]) and in assay [1] (setting [3]) were -20.7% and 15.1%, respectively. For the same compound, the Potency in the assay on 7G8 was 11.2 µM (active). The Potency result with AA1029 and with AS120 was “inactive” throughout.

Take `CC1CCC(NC(=O)N(CCCl)N=O)CC1` (stereo not drawn): the activity, negative = inhibition in assay [1] (setting [2]) is 9.36%; in assay [1] (setting [3]), 3.89%. In addition, the Potency result with 3D7, in the assay on AA1029, in the assay on AS120 and in the assay with ATS189 was “inactive” each time.
